Laboratory results reported in PMC5913336, “True equilibrium measurement of transcription factor-DNA binding affinities using automated polarization microscopy”.

Molecular target: Cic (Drosophila melanogaster, UniProt Q9U1H0 483-565)
Assay: FP; 33 mM phosphate pH 7.0, 90 mM NaCl, 0.01% Tween 20, 0.1 mM DTT, 0.5% agarose; room temperature
Settings: tags: N-GST (pGEX-6P-1, kept); dsDNA, one strand shown

Row | Sequence | binding signal | Kd
1 | CGTTTAATGGGGT | 4.43 Kd / Kd of best base at the position | 
2 | CGCTGAATGGGGT | 3.22 Kd / Kd of best base at the position | 
3 | CGTTGAATGGGGG | 2.15 Kd / Kd of best base at the position | 
4 | GGTTGAATGGGGT | 1.41 Kd / Kd of best base at the position | 
5 | CGTTGAATGCGGT | 7.69 Kd / Kd of best base at the position | 
6 | CGTTGAATGGGGA | 2.36 Kd / Kd of best base at the position | 
7 | CGTTGAATGGTGT | 2.29 Kd / Kd of best base at the position | 
8 | CGTGGAATGGGGT | 17.5 Kd / Kd of best base at the position | 
9 | CGTTGGATGGGGT | 20.4 Kd / Kd of best base at the position | 
10 | CGGTGAATGGGGT | 2.27 Kd / Kd of best base at the position | 
11 | CGTTGAATGTGGT | 4.08 Kd / Kd of best base at the position | 
12 | CGTTGAATGGGCT | 1.86 Kd / Kd of best base at the position | 
13 | CGTTGAATGGGGC | 2.65 Kd / Kd of best base at the position | 
14 | CCTTGAATGGGGT | 1.89 Kd / Kd of best base at the position | 
15 | CGTTGAATGGGGT |  | ~34.1 nM
16 | CGTTGAATGAGGT | 2.2 Kd / Kd of best base at the position | 
17 | AGTTGAATGGGGT | 1.69 Kd / Kd of best base at the position | 
18 | CATTGAATGGGGT | 1.53 Kd / Kd of best base at the position | 
19 | CGTTGAATGGGTT | 1.85 Kd / Kd of best base at the position | 
20 | CGTTGAAGGGGGT | 11.1 Kd / Kd of best base at the position | 

Row | Sequence | binding signal | Kd
21 | CGTCGAATGGGGT | 12.4 Kd / Kd of best base at the position | 
22 | CGATGAATGGGGT | 2.02 Kd / Kd of best base at the position | 
23 | CGTAGAATGGGGT | 5.55 Kd / Kd of best base at the position | 
24 | CGTTGTATGGGGT | 5.33 Kd / Kd of best base at the position | 
25 | CGTTGAACGGGGT | 10.1 Kd / Kd of best base at the position | 
26 | CGTTGAATGGGAT | 1.93 Kd / Kd of best base at the position | 
27 | CGTTGATTGGGGT | 8.11 Kd / Kd of best base at the position | 
28 | CGTTGAAAGGGGT | 8.64 Kd / Kd of best base at the position | 
29 | CGTTCAATGGGGT | 1.93 Kd / Kd of best base at the position | 
30 | CTTTGAATGGGGT | 1.85 Kd / Kd of best base at the position | 
31 | CGTTGCATGGGGT | 17.1 Kd / Kd of best base at the position | 
32 | CGTTGACTGGGGT | 3.64 Kd / Kd of best base at the position | 
33 | CGTTGAATTGGGT | 6.71 Kd / Kd of best base at the position | 
34 | CGTTGAGTGGGGT | 7.68 Kd / Kd of best base at the position | 
35 | TGTTGAATGGGGT | 1.66 Kd / Kd of best base at the position | 
36 | CGTTGAATAGGGT | 6.64 Kd / Kd of best base at the position | 
37 | CGTTAAATGGGGT | 3.06 Kd / Kd of best base at the position | 
38 | CGTTGAATGGAGT | 1.79 Kd / Kd of best base at the position | 
39 | CGTTGAATCGGGT | 7.88 Kd / Kd of best base at the position | 
